According to article PMC5540273 (PLoS ONE, 2017):

What follows are molecules tested on T1, TIE2. Details: concentration: 1 μM, replicates: in singlicate; n = 1.
T1 construct: gene TEK
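Also: KINOMEscan kinase panel screen.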

SMILES	%Inh [%]
Cl.c1ccc(-c2n[nH]cc2-c2ccnc(-c3ccc(CN4CCOCC4)cc3)c2)nc1 [GW776245]	24
Cc1nnc(-c2ccc3occ(-c4ccc(S(C)=O)cc4)c3c2)[nH]1 (stereo not drawn)	5
Cn1ccc2ncnc(Oc3ccc(Nc4nc5ccccc5[nH]4)cc3)c21	0
COc1cc2ncn(-c3cc(OCC4CCCO4)c(C(N)=O)s3)c2cc1OC (stereo not drawn) [GSK204607]	0
Cc1cccc(-c2nc(-c3ccc(S(C)(=O)=O)cc3)sc2-c2ccnc(NCCc3ccccc3)c2)c1	19
COC(=O)c1c(-c2ccccc2)c2cc(C(=O)O)ccc2c(=O)n1Cc1ccccc1	18
Cl.Oc1ccc(-c2nc(-c3ccccc3)[nH]c2-c2ccncc2)cc1 [SB-428218]	0
CC(=O)Nc1nc2cnc(Nc3cc(NC(=O)c4cccc(CCC#N)c4)ccc3C)nc2s1	0
CSc1nn2c(=O)cc(N3CCOCC3)nc2n1Cc1cccc(C(F)(F)F)c1C [GSK2363608]	0
O=C(Nc1n[nH]c2nc(-c3nccs3)c(Br)cc12)C1CCCC1 [SB-742609]	0
CCn1c(-c2ccccn2)nc2cnccc21 [SB-736398]	0
NC(=O)c1nnc2ccccc2c1N	98.7
COc1ccc(Nc2nccc(NCCNC(=O)Nc3ccccc3F)n2)cc1 [GSK1379901]	0
Cc1cc(N2Cc3ccccc3C2)nc(Nc2ccc(S(=O)(=O)N3CCOCC3)cc2)n1.Cl [GSK1669917]	0
CC1=C(C(=O)Nc2cc3cn[nH]c3cc2F)C(c2ccc(C(F)(F)F)cc2)CC(=O)N1 (stereo not drawn) [GSK429286]	0
COC(=O)c1c(-c2ccccc2)c2cc(OC)ccc2c(=O)n1Cc1ccccc1	0
O=C(O)COc1ncnc2cc(-c3ccc4[nH]ncc4c3)sc12	21
Nc1nc(-c2nccs2)c(-c2ccnc3ccccc23)s1 [GW693542]	0

SMILES	%Inh [%]
Cn1cncc1-c1ccc2ncnc(Nc3ccc(OCc4ccccc4)cc3)c2c1 [GW320571]	0
O=C(Nc1ccc2c(c1)OCO2)NC1CCN(c2ccnc(Nc3ccc(F)cc3)n2)C1 (stereo not drawn) [GSK1379724]	0
Cc1ccccc1-n1cnc2c(N)ncnc21 [SKF-97510]	0
Cn1ccc2ncnc(Oc3ccc(NC(=O)Nc4ccccc4)cc3)c21	0
O=C1NC(=O)C(N2CCc3ccccc32)=C1c1ccccc1Cl [SB-373598]	6
O=C(Nc1ccccc1)Nc1cccc(Oc2ccc3nccn3n2)c1	92.4
Nc1ncnc2[nH]c(-c3ccccc3)nc12 [AH5015]	0
CS(=O)(=O)c1ccc(-c2c(-c3ncn[nH]3)sc(N3CCOCC3)c2C#N)cc1	9
Cc1c(O)cccc1Nc1ccnc2ccc(C(F)(F)F)cc12.Cl [GW466413]	0
CS(=O)(=O)c1ccc(-c2nc3n(c2-c2ccncc2)CCC3)cc1 [SKF-105942]	0
Cc1cc(NCC(c2ccccc2)c2ccccc2)nc(NCc2ccc(C(F)(F)F)cc2)n1 [GW497681]	0
Cl.NC(=O)c1cccc(Nc2nccc(Nc3ccc(Oc4cccc(Cl)c4)c(Cl)c3)n2)c1 [GW659008]	1
CC(C)(C)c1ccc(C(=O)Nc2cn3cc(Cl)ccc3n2)cc1	13
O=c1cc(N2CCOCC2)nc2n(Cc3cccc(Cl)c3Cl)ccn12 [GSK2286295]	0
CCCc1ccc(S(=O)(=O)NC2CCN(c3ccnc(Nc4ccc(F)cc4)n3)C2)cc1 (stereo not drawn) [GSK1379715]	0
O=S(=O)(c1ccc(-c2ccnc3[nH]ccc23)cc1)N1CCCC1 [GSK846226]	0
COc1ccc(C2=C(Nc3cccc(C(=O)O)c3)C(=O)NC2=O)cc1 [SB-390765]	21

These molecules were tested on TLK1. Details: concentration: 1 μM, replicates: in singlicate; n = 1.

SMILES	%Inh [%]
Cl.c1ccc(-c2n[nH]cc2-c2ccnc(-c3ccc(CN4CCOCC4)cc3)c2)nc1 [GW776245]	0
Cc1nnc(-c2ccc3occ(-c4ccc(S(C)=O)cc4)c3c2)[nH]1 (stereo not drawn)	14
Cn1ccc2ncnc(Oc3ccc(Nc4nc5ccccc5[nH]4)cc3)c21	0
COc1cc2ncn(-c3cc(OCC4CCCO4)c(C(N)=O)s3)c2cc1OC (stereo not drawn) [GSK204607]	0
Cc1cccc(-c2nc(-c3ccc(S(C)(=O)=O)cc3)sc2-c2ccnc(NCCc3ccccc3)c2)c1	6
COC(=O)c1c(-c2ccccc2)c2cc(C(=O)O)ccc2c(=O)n1Cc1ccccc1	10
Cl.Oc1ccc(-c2nc(-c3ccccc3)[nH]c2-c2ccncc2)cc1 [SB-428218]	0
CC(=O)Nc1nc2cnc(Nc3cc(NC(=O)c4cccc(CCC#N)c4)ccc3C)nc2s1	0
O=C(Nc1n[nH]c2nc(-c3nccs3)c(Br)cc12)C1CCCC1 [SB-742609]	0
CCn1c(-c2ccccn2)nc2cnccc21 [SB-736398]	0
NC(=O)c1nnc2ccccc2c1N	14
COc1ccc(Nc2nccc(NCCNC(=O)Nc3ccccc3F)n2)cc1 [GSK1379901]	0
Cc1cc(N2Cc3ccccc3C2)nc(Nc2ccc(S(=O)(=O)N3CCOCC3)cc2)n1.Cl [GSK1669917]	2
CC1=C(C(=O)Nc2cc3cn[nH]c3cc2F)C(c2ccc(C(F)(F)F)cc2)CC(=O)N1 (stereo not drawn) [GSK429286]	10
COC(=O)c1c(-c2ccccc2)c2cc(OC)ccc2c(=O)n1Cc1ccccc1	23
O=C(O)COc1ncnc2cc(-c3ccc4[nH]ncc4c3)sc12	22
Nc1nc(-c2nccs2)c(-c2ccnc3ccccc23)s1 [GW693542]	0

SMILES	%Inh [%]
Cn1cncc1-c1ccc2ncnc(Nc3ccc(OCc4ccccc4)cc3)c2c1 [GW320571]	4
O=C(Nc1ccc2c(c1)OCO2)NC1CCN(c2ccnc(Nc3ccc(F)cc3)n2)C1 (stereo not drawn) [GSK1379724]	0
Cc1ccccc1-n1cnc2c(N)ncnc21 [SKF-97510]	81
Cn1ccc2ncnc(Oc3ccc(NC(=O)Nc4ccccc4)cc3)c21	2
O=C1NC(=O)C(N2CCc3ccccc32)=C1c1ccccc1Cl [SB-373598]	8
O=C(Nc1ccccc1)Nc1cccc(Oc2ccc3nccn3n2)c1	17
Nc1ncnc2[nH]c(-c3ccccc3)nc12 [AH5015]	0
CS(=O)(=O)c1ccc(-c2c(-c3ncn[nH]3)sc(N3CCOCC3)c2C#N)cc1	5
Cc1c(O)cccc1Nc1ccnc2ccc(C(F)(F)F)cc12.Cl [GW466413]	14
CS(=O)(=O)c1ccc(-c2nc3n(c2-c2ccncc2)CCC3)cc1 [SKF-105942]	0
Cc1cc(NCC(c2ccccc2)c2ccccc2)nc(NCc2ccc(C(F)(F)F)cc2)n1 [GW497681]	9
Cl.NC(=O)c1cccc(Nc2nccc(Nc3ccc(Oc4cccc(Cl)c4)c(Cl)c3)n2)c1 [GW659008]	0
CC(C)(C)c1ccc(C(=O)Nc2cn3cc(Cl)ccc3n2)cc1	23
O=c1cc(N2CCOCC2)nc2n(Cc3cccc(Cl)c3Cl)ccn12 [GSK2286295]	0
CCCc1ccc(S(=O)(=O)NC2CCN(c3ccnc(Nc4ccc(F)cc4)n3)C2)cc1 (stereo not drawn) [GSK1379715]	0
O=S(=O)(c1ccc(-c2ccnc3[nH]ccc23)cc1)N1CCCC1 [GSK846226]	24
COc1ccc(C2=C(Nc3cccc(C(=O)O)c3)C(=O)NC2=O)cc1 [SB-390765]	1
